# Test results from PubChem BioAssay.
# How the values were obtained:
# [1] = system: Human papillomavirus type 1a protein E7 (residues 44-93); experiment: small molecules binding HPV E7 44-93 – biochemical, small-molecule microarray, residues 44-93, 635 nm fluorescence, primary screen (AID 1108); conditions: fluorescence 635 nm, higher = more signal;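 note: E7 fragment applied at 1 µg/mL in TBST for 1 h at 4 C; score combines spot fluorescence with its signal to noise ratio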
# [2] = hepatitis C replication reporter changes, two-sided – Huh7 cells, luciferase reporter, HCV replication inhibitor project, primary screen (AID 1109); conditions: Huh7 HCV replicon luciferase reporter, 48 h; higher = more signal;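 note: huh7 hepatoma cells harbouring a luciferase neomycin HCV replicon reporter; luciferase luminescence as measure of HCV replicon replication; test concentration not given here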
# [3] = target: Left-right determination factor 2 (Homo sapiens) (UniProt O00292); experiment: small molecules binding LEFTY2 protein – biochemical, small-molecule microarray, 635 nm fluorescence scan, primary screen (AID 1110); conditions: higher = more signal
# Left-right determination factor 2 (Homo sapiens), sequence (O00292 whole entry, looked up): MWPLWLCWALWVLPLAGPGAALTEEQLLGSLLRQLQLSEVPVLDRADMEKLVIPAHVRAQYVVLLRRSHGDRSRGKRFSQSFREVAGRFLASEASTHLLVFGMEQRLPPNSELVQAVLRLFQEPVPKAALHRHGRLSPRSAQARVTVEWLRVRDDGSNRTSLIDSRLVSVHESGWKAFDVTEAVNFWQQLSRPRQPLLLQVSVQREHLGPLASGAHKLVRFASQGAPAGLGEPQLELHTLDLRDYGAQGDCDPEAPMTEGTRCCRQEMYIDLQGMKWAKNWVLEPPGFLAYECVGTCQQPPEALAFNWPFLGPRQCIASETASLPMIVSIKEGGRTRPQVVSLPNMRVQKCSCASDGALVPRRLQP
# [4] = target: Calmodulin-1 (Homo sapiens) (UniProt P0DP23); experiment: small molecules binding calmodulin-1 with EGTA – biochemical, small-molecule microarray, Cy5-labelled CALM1, profiling panel (AID 1111); conditions: Cy5-CALM1 binding fluorescence, higher = more signal;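 note: labelled calmodulin applied in Tris saline Tween buffer holding calcium plus EGTA and DTT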
# [5] = target: Calmodulin-1 (Homo sapiens) (UniProt P0DP23); experiment: small molecules binding Ca-loaded calmodulin-1 – biochemical, small-molecule microarray, Cy5-labelled CALM1, plus calcium, artefact control for SMM control-protein annotation, profiling panel (AID 1112); conditions: Cy5-CALM1 binding fluorescence, higher = more signal;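 note: score merges spot fluorescence with signal to noise from triplicate slides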
# [6] = probe aWnt5a binding to arrayed compounds – biochemical, biotinylated probe, 635/667 nm fluorescence, primary screen (AID 1113); conditions: small-molecule microarray, higher = more signal;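 note: score merges 667 nm fluorescence intensity with signal-to-noise per printed feature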
# [7] = probe aShh binding to arrayed compounds – biochemical, biotinylated probe, 635/667 nm fluorescence, primary screen (AID 1114); conditions: small-molecule microarray, higher = more signal;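 note: probe is biotin-labelled aShh protein from a stem cell growth factor screen; measures binding of labelled protein to compounds printed on the slide; score merges feature fluorescence at 667 nm with signal-to-noise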
# [8] = probe aNog binding to arrayed compounds – biochemical, biotinylated probe, 635/667 nm fluorescence, primary screen (AID 1115); conditions: small-molecule microarray, higher = more signal;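 note: probe is biotinylated aNog protein used at 0.15 µg/mL for 1 h at 4 C; z-score combines 667 nm fluorescence of each spot with its signal to noise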
# [9] = target: Torsin-1A-interacting protein 1 (Homo sapiens) (UniProt Q5JTV8); experiment: compound microarray binding of lysate hLAP1 – cell lysate, small-molecule microarray, COS7 lysate, 635/667 nm fluorescence, primary screen (AID 1116); conditions: 635 nm fluorescence, higher = more signal
# Torsin-1A-interacting protein 1 (Homo sapiens), sequence (Q5JTV8 whole entry, looked up): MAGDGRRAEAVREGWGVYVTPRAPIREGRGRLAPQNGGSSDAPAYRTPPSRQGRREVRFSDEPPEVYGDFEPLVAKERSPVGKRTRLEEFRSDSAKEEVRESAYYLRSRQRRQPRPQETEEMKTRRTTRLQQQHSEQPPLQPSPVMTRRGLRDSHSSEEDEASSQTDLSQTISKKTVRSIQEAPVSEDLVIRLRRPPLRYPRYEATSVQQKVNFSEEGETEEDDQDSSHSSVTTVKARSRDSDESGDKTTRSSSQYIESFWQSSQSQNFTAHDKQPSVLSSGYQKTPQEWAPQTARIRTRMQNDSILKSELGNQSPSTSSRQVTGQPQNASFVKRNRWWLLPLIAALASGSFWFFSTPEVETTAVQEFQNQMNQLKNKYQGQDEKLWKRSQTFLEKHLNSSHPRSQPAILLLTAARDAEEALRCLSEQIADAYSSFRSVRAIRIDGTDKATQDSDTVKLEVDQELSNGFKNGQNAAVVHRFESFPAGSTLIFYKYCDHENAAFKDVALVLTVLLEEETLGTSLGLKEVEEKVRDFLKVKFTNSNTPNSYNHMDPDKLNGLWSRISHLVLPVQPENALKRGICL
# [10] = target: Alpha-bungarotoxin (Bungarus multicinctus) (UniProt P60615); experiment: compounds binding labelled alpha-BTX control protein – biochemical, small-molecule microarray, Alexa647 label, 635/667 nm fluorescence, artefact control for SMM control protein annotation, profiling panel (AID 1117); conditions: alpha-BTX-A647 binding fluorescence, higher = more signal
# Alpha-bungarotoxin (Bungarus multicinctus), sequence (P60615 whole entry, looked up): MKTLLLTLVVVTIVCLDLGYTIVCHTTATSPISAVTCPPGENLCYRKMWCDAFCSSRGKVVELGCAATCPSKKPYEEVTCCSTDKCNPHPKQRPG
Structure (SMILES),composite z-score [1],z-score [2],composite z-score [3],composite z-score [4],composite z-score [5],composite z-score [6],composite z-score [7],composite z-score [8],composite z-score [9],composite z-score [10]
CC(C)=NOC(C)CN1CCCCc2nc(C)c(C)cc21 (stereo not given),0.103,-0.594,0.576,-0.254,-0.66,-0.113,-0.0769,-0.198,0.605,-0.265
CCOC(=O)CCN1C(=O)[C@H]2[C@H]3[C@H](O)[C@H](O)CC(=NOCC(C)C)[C@@H]3CC[C@H]2C1=O,-0.998,-0.488,1.01,-1.92,-1.74,-0.284,-0.0471,-0.255,-0.202,-0.799
COc1ccc(COC(=O)NN=C2C[C@@H](O)[C@@H](O)[C@@H]3[C@@H]4C(=O)N(C[C@@H]5CCCO5)C(=O)[C@@H]4CC[C@@H]23)cc1,0.222,0.778,0.179,0.342,-0.636,-0.172,-0.0793,-0.0496,0.411,0.915
CC(C)=CCCC(C)=CCON=C1C[C@@H](O)[C@@H](O)[C@@H]2[C@@H]3C(=O)N(c4cccc(Oc5ccccc5)c4)C(=O)[C@@H]3CC[C@H]12,1.32,0.237,0.323,0.322,0.321,-0.148,0.0483,-0.0129,0.173,-0.0168
CCOC(=O)[C@H](Cc1ccccc1)NC(=O)CCC1CC(OC(=O)NCCc2ccc(F)cc2)CC2(CCCC(COC(=O)NCc3cccc(C(F)(F)F)c3)O2)O1 (stereo not given in full),1.3,-1.8,0.763,1.43,0.465,-0.154,-0.221,0.0498,0.109,1.04
CCN1C(=O)[C@H]2[C@H]3[C@H](O)[C@H](O)CC(=NO[C@H](C)c4cn([C@@H]5COC[C@H]5O)nn4)[C@@H]3CC[C@H]2C1=O,-0.137,-0.936,0.684,-0.3,-0.4,-0.0445,-0.291,0.0043,-0.0938,-0.23
CON=C(C)CCN1CCc2nc(-c3ccccc3)c(-c3ccccc3)cc2C1,-0.539,-4.3,-0.117,0.709,0.0504,-0.219,-0.0011,0.107,0.0735,-0.107
O=C1C[C@H](c2ccccc2)[C@H](c2ccc(Br)cc2)O1,0.12,0.588,0.603,-0.649,-0.447,-0.129,-0.138,-0.35,-0.264,0.239
CCOC(=O)CCN1C(=O)[C@H]2[C@@H]3C(=CC[C@H]2C1=O)C(=O)[C@H]1O[C@H]1[C@H]3O,-0.636,-4.75,-0.72,-0.719,-0.481,-0.222,-0.221,-0.358,0.447,-0.473
C#CCCCON=C1C[C@@H](O)[C@@H](O)[C@@H]2[C@@H]3C(=O)N(C[C@@H]4CCCO4)C(=O)[C@@H]3CC[C@H]12,0.592,0.403,0.397,0.256,-0.0973,-0.096,-0.2,-0.462,0.742,0.355
COC(=O)[C@H](C)NC(=O)CCC1CC(OC(=O)NCCc2ccc(F)cc2)CC2(CCCC(COC(=O)NCC3CCCCC3)O2)O1 (stereo not given in full),1.39,-1.34,0.573,0.71,-0.039,-0.1,0.0469,0.144,0.774,0.382
CC1(C)O[C@H]2OC([C@H](O)CON3C(=O)c4ccccc4C3=O)[C@H](O)[C@H]2O1 (stereo not given in full),-0.0928,-0.585,0.244,-0.494,-0.539,-0.109,-0.27,-0.218,-0.1,-0.0472
COC(=O)[C@@H]1CC[C@H](C)[C@@H](c2ccc(C)cc2)N1C(=O)c1ccc(C=NO[C@@H](C)c2cc(-c3c(C)cc(C)cc3C)no2)cc1,1.04,-0.542,0.45,0.0785,-0.37,-0.0236,-0.141,0.0373,0.722,0.208
CO[C@H]1COC(=O)[C@H](C)COC(=O)[C@@H](OCc2ccccc2)C=C[C@@H]1C,-0.0848,-0.0886,0.328,-0.46,-0.726,-0.123,-0.0769,-0.379,-0.149,-0.281
COc1ccc(COC(=O)NN=C2C[C@@H](O)[C@@H](O)[C@@H]3[C@@H]4C(=O)N(C(C)(C)C)C(=O)[C@@H]4CC[C@@H]23)cc1,0.653,-0.828,1.27,1.19,-0.306,-0.0566,-0.0626,0.0498,0.207,0.751
CCN1C(=O)[C@H]2[C@H]3[C@H](O)[C@H](O)CC(=NO[C@@H]4O[C@H](CO)[C@@H](O)[C@H](O)[C@H]4O)[C@H]3CC[C@H]2C1=O,0.442,1.2,0.486,-0.354,-1.04,-0.0529,0.204,0.117,0.196,0.497
CC(C)CON=C1C[C@@H](O)[C@@H](O)[C@@H]2[C@@H]3C(=O)N(Cc4ccccc4)C(=O)[C@@H]3CC[C@H]12,-0.106,-1.14,0.623,-0.144,-0.414,-0.0107,-0.324,-0.169,0.163,0.506
CC(CCC(=O)OC[C@H]1O[C@H](C#Cc2ccccc2)C=C[C@@H]1Oc1ccc(C)cc1)=NOC[C@@H](C)[C@H](OCc1ccccc1)C(C)C,-1.89,-0.982,-0.502,-1.24,-0.336,-0.0573,-0.899,-0.902,-0.746,-0.79
CCOC(=O)[C@H](Cc1ccccc1)NC(=O)CCC1CC(OC(=O)NCCc2ccc(F)cc2)CC2(CCCC(COC(=O)NCCOc3ccccc3)O2)O1 (stereo not given in full),1.4,-1.05,0.701,0.483,-0.296,-0.0721,-0.0709,-0.28,0.306,0.472
CCOC(=O)[C@H](Cc1ccccc1)NC(=O)CCC1CC(OC(=O)NCc2cccc3ccccc23)CC2(CCCC(COC(=O)NCCc3ccc(Cl)cc3)O2)O1 (stereo not given in full),1.02,0.246,0.366,1.14,-0.369,-0.0738,-0.153,0.793,0.289,0.429
CC(CCN1CCc2nc(-c3ccccc3)c(-c3ccccc3)cc2C1)=NO[C@H](C)c1cn([C@H](CO)Cc2ccccc2)nn1,-0.93,-2.3,0.332,0.0521,0.509,-0.0242,-0.16,-0.0309,0.34,1.2
COC(=O)[C@H](C)NC(=O)CCC1CC(OC(=O)NCCc2ccc(F)cc2)CC2(CCCC(COC(=O)NCc3ccccc3)O2)O1 (stereo not given in full),1.32,-1.18,0.816,0.516,-0.796,-0.141,-0.221,-0.384,0.708,0.574
CC(CCC(=O)OC[C@H]1O[C@H](C#Cc2ccccc2)C=C[C@@H]1Oc1ccc(C)cc1)=NO[C@@H](C)c1cc(-c2c(C)cc(C)cc2C)no1,-0.612,-0.824,-0.547,-0.413,-0.262,-0.232,0.0121,-0.118,0.328,0.326
CO[C@@H]1C=CCC(=O)N[C@@H](C)C(=O)OC[C@@H](OC)[C@H](C)C=CCC(=O)OC[C@H]1C,-0.669,0.388,1.48,-1.14,-1.96,-0.152,-0.0035,0.109,0.037,0.373
CC(C)[C@H](NC(=O)OC(C)(C)C)[C@@H](O)CC(=O)C(C)(C)C,0.223,0.515,-0.1,-0.32,-0.748,-0.18,-0.24,0.237,0.161,0.302
COC(=O)C1=C(C)N(Cc2ccccc2)C2=C3C(=O)OCC[C@@H]3[C@@](O)(C(=O)OC)C(=O)N2[C@@H]1c1ccccc1,-0.0816,0.935,0.528,-0.0583,-0.689,-0.13,0.0278,-0.189,-0.207,0.415
CC(C)(C)N1C(=O)[C@H]2[C@H]3[C@H](O)[C@H](O)CC(=NOC[C@@H](O)COCc4ccco4)[C@H]3CC[C@H]2C1=O,0.39,0.61,-0.203,-0.0051,-0.333,-0.147,-0.0471,0.0868,0.706,1.15
